Legend:
Assay in all cases: DAPPL (digital affinity profiling via proximity ligation, sequencing); 10 mM Tris-HCl pH 7.5, 50 mM NaCl, 1 mM DTT, 4% glycerol, room temperature, 30 min; GST-TFs on glutathione beads, 16-mer random dsDNA library, 0.1% formaldehyde crosslink after washing; high values mean tight binding
Settings in all cases: protein: recombinant; tags: N-terminal GST; dsDNA, one strand shown
FEV = target: T1, FEV (Homo sapiens, UniProt Q99581 1-238)
T1 sequence: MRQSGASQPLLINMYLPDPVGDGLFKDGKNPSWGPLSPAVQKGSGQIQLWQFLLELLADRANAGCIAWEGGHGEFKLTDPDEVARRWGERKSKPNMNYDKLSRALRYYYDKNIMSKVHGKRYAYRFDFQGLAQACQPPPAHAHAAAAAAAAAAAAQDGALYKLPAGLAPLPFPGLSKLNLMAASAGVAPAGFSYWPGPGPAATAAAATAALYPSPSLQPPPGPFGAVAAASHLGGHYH
Procedure, shortened: (§1)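 Pools of DNA-barcoded human transcription factors, expressed in yeast as GST fusions on glutathione beads and combined with a tag-only sample, were incubated with 200 nmole of a 16-mer random double-stranded DNA library. Incubation took 30 min at room temperature in Tris/NaCl/DTT/glycerol buffer and was followed by washing, 0.1% formaldehyde crosslinking, proximity ligation (BsaI/T4 ligase, 1 h, 37 °C), PCR amplification and sequencing on an Illumina NextSeq500. Binding signal is the ratio of a hexamer's read frequency for a factor to its frequency for the tag-only sample.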

ETV5 = ETV5 (Homo sapiens, UniProt P41161 1-510)
Sequence of ETV5 (P41161 whole entry): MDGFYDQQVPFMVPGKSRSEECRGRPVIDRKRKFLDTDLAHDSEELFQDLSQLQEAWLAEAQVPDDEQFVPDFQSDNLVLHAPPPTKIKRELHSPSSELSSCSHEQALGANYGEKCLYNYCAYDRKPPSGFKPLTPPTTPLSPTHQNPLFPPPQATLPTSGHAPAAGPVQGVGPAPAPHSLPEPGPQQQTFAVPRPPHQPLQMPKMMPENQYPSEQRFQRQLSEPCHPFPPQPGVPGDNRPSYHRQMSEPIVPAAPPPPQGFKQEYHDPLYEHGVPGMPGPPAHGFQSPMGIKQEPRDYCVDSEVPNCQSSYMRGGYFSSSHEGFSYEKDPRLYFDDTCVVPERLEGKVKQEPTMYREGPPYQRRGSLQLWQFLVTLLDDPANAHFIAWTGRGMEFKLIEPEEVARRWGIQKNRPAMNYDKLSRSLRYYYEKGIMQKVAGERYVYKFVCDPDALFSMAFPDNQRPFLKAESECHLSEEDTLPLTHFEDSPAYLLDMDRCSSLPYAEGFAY
Procedure, shortened: as §1

SPIC = target: T2, SPIC (Homo sapiens, UniProt Q8N5J4 1-248)
T2 sequence: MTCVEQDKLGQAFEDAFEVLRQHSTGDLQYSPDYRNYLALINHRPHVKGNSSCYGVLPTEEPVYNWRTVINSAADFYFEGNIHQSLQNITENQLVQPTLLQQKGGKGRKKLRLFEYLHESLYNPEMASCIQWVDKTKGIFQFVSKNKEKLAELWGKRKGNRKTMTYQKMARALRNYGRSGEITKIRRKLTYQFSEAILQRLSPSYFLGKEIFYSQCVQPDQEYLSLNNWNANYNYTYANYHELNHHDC
Procedure, shortened: as §1

ELF4 = ELF4 (Homo sapiens, UniProt Q99607 1-663)
Sequence of ELF4 (Q99607 whole entry): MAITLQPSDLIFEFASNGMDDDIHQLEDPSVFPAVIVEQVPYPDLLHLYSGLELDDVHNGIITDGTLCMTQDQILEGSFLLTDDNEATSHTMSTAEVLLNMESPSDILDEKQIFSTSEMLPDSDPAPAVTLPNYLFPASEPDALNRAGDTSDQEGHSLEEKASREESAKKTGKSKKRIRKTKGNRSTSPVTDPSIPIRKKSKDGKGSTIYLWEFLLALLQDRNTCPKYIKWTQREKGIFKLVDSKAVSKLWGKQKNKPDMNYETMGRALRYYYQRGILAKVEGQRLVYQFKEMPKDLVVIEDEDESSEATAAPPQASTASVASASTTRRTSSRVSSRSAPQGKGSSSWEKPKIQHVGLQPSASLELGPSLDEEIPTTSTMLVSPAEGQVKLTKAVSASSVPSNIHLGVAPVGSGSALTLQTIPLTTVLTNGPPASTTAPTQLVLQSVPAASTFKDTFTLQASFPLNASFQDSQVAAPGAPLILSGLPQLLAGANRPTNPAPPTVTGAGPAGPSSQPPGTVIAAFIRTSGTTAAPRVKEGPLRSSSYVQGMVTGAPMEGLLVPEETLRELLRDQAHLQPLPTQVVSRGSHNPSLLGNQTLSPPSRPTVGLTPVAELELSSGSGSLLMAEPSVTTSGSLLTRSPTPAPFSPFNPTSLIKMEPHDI
Procedure, shortened: as §1

ELK4 = target: T3, ELK4 (Homo sapiens, UniProt P28324-2 1-405)
T3 sequence: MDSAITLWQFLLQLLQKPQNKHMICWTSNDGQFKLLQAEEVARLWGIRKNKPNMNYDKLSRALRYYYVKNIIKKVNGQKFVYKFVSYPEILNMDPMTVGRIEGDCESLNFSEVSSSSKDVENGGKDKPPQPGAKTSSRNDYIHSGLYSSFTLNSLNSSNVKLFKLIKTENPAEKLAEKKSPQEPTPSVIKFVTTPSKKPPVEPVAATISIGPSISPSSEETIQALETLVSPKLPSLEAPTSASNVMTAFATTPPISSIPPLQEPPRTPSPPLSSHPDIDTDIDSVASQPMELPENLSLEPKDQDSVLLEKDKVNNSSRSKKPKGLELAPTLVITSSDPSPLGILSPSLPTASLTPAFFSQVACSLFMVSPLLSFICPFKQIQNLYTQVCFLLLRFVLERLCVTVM
Procedure, shortened: as §1

ETV2 = target: T4, ETV2 (Homo sapiens, UniProt O00321 1-342)
T4 sequence: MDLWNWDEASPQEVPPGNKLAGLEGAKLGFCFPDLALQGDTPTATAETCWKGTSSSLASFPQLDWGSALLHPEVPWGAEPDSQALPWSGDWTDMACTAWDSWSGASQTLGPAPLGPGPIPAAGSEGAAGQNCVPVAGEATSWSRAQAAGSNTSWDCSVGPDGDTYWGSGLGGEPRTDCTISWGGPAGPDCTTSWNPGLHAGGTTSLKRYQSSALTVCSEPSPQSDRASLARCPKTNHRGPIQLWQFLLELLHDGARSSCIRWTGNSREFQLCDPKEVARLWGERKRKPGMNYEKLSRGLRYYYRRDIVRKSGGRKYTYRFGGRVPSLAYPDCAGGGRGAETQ
Procedure, shortened: as §1

ELF3 = target: T5, ELF3 (Homo sapiens, UniProt P78545 1-371)
T5 sequence: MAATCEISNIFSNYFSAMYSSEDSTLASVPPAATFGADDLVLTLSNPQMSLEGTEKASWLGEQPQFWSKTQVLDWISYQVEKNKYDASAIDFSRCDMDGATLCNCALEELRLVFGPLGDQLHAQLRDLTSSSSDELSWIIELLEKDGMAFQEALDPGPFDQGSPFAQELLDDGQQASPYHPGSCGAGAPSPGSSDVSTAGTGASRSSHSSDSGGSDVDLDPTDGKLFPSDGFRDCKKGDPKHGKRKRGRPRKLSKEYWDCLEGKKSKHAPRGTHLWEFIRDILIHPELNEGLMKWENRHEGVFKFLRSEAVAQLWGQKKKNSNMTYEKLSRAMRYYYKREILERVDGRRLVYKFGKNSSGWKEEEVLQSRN
Procedure, shortened: as §1

ETV1 = ETV1 (Homo sapiens, UniProt P50549 1-477)
Sequence of ETV1 (P50549 whole entry): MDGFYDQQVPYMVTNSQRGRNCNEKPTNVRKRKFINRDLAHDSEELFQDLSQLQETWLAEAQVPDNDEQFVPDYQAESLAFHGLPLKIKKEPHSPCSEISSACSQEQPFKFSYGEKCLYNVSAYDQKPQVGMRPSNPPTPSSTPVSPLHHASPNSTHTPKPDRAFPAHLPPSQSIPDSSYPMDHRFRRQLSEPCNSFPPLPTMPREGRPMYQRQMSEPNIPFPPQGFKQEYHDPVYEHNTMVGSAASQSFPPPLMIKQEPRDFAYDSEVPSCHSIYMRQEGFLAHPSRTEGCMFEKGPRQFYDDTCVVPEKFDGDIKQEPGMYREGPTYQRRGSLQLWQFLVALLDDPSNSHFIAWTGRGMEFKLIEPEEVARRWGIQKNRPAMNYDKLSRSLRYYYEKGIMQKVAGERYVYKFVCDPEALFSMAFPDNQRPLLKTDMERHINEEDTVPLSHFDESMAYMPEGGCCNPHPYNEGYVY
Procedure, shortened: as §1

Sequence | binding signal (FEV) | binding signal (ETV5) | binding signal (SPIC) | binding signal (ELF4) | binding signal (ELK4) | binding signal (ETV2) | binding signal (ELF3) | binding signal (ETV1)
GTAACA | 1.14 fold enrichment (6-mer frequency, TF over GST control) | 1.08 fold enrichment (6-mer frequency, TF over GST control) | 1.12 fold enrichment (6-mer frequency, TF over GST control) | 1.14 fold enrichment (6-mer frequency, TF over GST control) | 1.12 fold enrichment (6-mer frequency, TF over GST control) | 1.03 fold enrichment (6-mer frequency, TF over GST control) | 1.27 fold enrichment (6-mer frequency, TF over GST control) | 1.14 fold enrichment (6-mer frequency, TF over GST control)
GCCCCC | 1.13 fold enrichment (6-mer frequency, TF over GST control) | 1.06 fold enrichment (6-mer frequency, TF over GST control) | 1.26 fold enrichment (6-mer frequency, TF over GST control) | 1.11 fold enrichment (6-mer frequency, TF over GST control) | 1.18 fold enrichment (6-mer frequency, TF over GST control) | 1.23 fold enrichment (6-mer frequency, TF over GST control) | 1.2 fold enrichment (6-mer frequency, TF over GST control) | 1.1 fold enrichment (6-mer frequency, TF over GST control)
GTTTTG | 1.16 fold enrichment (6-mer frequency, TF over GST control) | 1.28 fold enrichment (6-mer frequency, TF over GST control) | 1.34 fold enrichment (6-mer frequency, TF over GST control) | 1.18 fold enrichment (6-mer frequency, TF over GST control) | 1.22 fold enrichment (6-mer frequency, TF over GST control) | 1.26 fold enrichment (6-mer frequency, TF over GST control) | 1.03 fold enrichment (6-mer frequency, TF over GST control) | 1.25 fold enrichment (6-mer frequency, TF over GST control)
ACTACA | 1.17 fold enrichment (6-mer frequency, TF over GST control) | 1.24 fold enrichment (6-mer frequency, TF over GST control) | 1.06 fold enrichment (6-mer frequency, TF over GST control) | 1.16 fold enrichment (6-mer frequency, TF over GST control) | 1.07 fold enrichment (6-mer frequency, TF over GST control) | 1.11 fold enrichment (6-mer frequency, TF over GST control) | 1.04 fold enrichment (6-mer frequency, TF over GST control) | 1.22 fold enrichment (6-mer frequency, TF over GST control)
AGCAGC | 1.12 fold enrichment (6-mer frequency, TF over GST control) | 1.18 fold enrichment (6-mer frequency, TF over GST control) | 1.11 fold enrichment (6-mer frequency, TF over GST control) | 1.14 fold enrichment (6-mer frequency, TF over GST control) | 1.05 fold enrichment (6-mer frequency, TF over GST control) | 1.07 fold enrichment (6-mer frequency, TF over GST control) | 1.08 fold enrichment (6-mer frequency, TF over GST control) | 1.17 fold enrichment (6-mer frequency, TF over GST control)
CCTCAC | 1.27 fold enrichment (6-mer frequency, TF over GST control) | 1.25 fold enrichment (6-mer frequency, TF over GST control) | 1.11 fold enrichment (6-mer frequency, TF over GST control) | 1.31 fold enrichment (6-mer frequency, TF over GST control) | 1.16 fold enrichment (6-mer frequency, TF over GST control) | 1.24 fold enrichment (6-mer frequency, TF over GST control) | 1.2 fold enrichment (6-mer frequency, TF over GST control) | 1.27 fold enrichment (6-mer frequency, TF over GST control)
CGTATC | 1.28 fold enrichment (6-mer frequency, TF over GST control) | 1.13 fold enrichment (6-mer frequency, TF over GST control) | 1.19 fold enrichment (6-mer frequency, TF over GST control) | 1.2 fold enrichment (6-mer frequency, TF over GST control) | 1.16 fold enrichment (6-mer frequency, TF over GST control) | 1.15 fold enrichment (6-mer frequency, TF over GST control) | 1.13 fold enrichment (6-mer frequency, TF over GST control) | 1.18 fold enrichment (6-mer frequency, TF over GST control)
ACAACC | 1.34 fold enrichment (6-mer frequency, TF over GST control) | 1.27 fold enrichment (6-mer frequency, TF over GST control) | 1.19 fold enrichment (6-mer frequency, TF over GST control) | 1.19 fold enrichment (6-mer frequency, TF over GST control) | 1.19 fold enrichment (6-mer frequency, TF over GST control) | 1.26 fold enrichment (6-mer frequency, TF over GST control) | 1.26 fold enrichment (6-mer frequency, TF over GST control) | 1.23 fold enrichment (6-mer frequency, TF over GST control)

From article PMC7862700, “An all-to-all approach to the identification of sequence-specific readers for epigenetic DNA modifications on cytosine”
